According to PMC7862700, “An all-to-all approach to the identification of sequence-specific readers for epigenetic DNA modifications on cytosine”:

How the values were obtained:
Experiment in all cases: DAPPL (digital affinity profiling via proximity ligation, sequencing); 10 mM Tris-HCl pH 7.5, 50 mM NaCl, 1 mM DTT, 4% glycerol, room temperature, 30 min; GST-TFs on glutathione beads, 16-mer random dsDNA library, 0.1% formaldehyde crosslink after washing; high values mean tight binding
FLI1 = target: T1, FLI1 (Homo sapiens, UniProt Q01543 1-452); conditions: protein: recombinant; tags: N-terminal GST; dsDNA, one strand shown
T1 sequence: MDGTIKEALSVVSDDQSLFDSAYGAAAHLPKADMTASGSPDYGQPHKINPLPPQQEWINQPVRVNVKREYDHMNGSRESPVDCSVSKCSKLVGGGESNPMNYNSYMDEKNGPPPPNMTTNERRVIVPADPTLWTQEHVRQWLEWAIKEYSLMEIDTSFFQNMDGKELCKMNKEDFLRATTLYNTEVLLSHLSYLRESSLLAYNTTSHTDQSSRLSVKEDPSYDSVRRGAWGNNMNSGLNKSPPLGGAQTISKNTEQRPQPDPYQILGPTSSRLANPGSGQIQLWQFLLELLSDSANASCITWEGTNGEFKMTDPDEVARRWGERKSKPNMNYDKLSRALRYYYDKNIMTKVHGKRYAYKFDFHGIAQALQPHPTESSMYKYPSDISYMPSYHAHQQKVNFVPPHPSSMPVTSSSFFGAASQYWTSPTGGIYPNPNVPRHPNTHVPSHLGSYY
How it was run: (§1)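 Beads coated with glutathione captured GST-fused human transcription factors that had been expressed in yeast, and the factors were then given DNA barcodes and pooled with a tag-only sample. The pools were incubated with 200 nmole of a random double-stranded 16-mer DNA library in Tris/NaCl/DTT/glycerol buffer for 30 min at room temperature, washed, crosslinked with 0.1% formaldehyde and proximity-ligated with BsaI/T4 ligase at 37 °C for 1 h. PCR amplification and Illumina NextSeq500 sequencing came last. Binding signal is each hexamer's read frequency for a factor divided by its frequency for the tag-only sample.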

ELK1 = target: T2, ELK1 (Homo sapiens, UniProt P19419 1-428); conditions: protein: recombinant; tags: N-terminal GST; dsDNA, one strand shown
T2 sequence: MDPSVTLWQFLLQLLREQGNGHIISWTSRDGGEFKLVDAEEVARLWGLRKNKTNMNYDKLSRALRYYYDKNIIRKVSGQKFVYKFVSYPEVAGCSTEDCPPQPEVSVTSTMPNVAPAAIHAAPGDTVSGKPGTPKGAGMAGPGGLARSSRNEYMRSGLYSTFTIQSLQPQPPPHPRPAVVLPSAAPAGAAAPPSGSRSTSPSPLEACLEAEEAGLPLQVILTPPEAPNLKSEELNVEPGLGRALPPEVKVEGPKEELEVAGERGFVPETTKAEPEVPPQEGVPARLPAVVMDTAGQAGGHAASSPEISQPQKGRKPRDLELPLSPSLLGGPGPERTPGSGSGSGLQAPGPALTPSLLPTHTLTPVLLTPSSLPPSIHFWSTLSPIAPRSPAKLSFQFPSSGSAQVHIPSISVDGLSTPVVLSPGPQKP
How it was run: as §1

GABPA = target: T3, GABPA (Homo sapiens, UniProt Q06546 1-454); conditions: protein: recombinant; tags: N-terminal GST; dsDNA, one strand shown
T3 sequence: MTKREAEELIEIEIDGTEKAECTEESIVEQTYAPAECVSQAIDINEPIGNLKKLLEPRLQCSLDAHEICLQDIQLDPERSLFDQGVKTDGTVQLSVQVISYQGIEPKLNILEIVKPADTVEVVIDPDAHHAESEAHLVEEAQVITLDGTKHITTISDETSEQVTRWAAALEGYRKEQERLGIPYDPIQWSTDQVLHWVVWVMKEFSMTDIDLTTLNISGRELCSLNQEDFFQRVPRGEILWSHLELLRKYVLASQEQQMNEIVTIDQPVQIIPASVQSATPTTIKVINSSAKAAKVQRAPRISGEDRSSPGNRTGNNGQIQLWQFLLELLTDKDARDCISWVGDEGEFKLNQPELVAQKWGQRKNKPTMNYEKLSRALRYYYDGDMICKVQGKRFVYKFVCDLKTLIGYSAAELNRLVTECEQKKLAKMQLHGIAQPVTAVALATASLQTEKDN
How it was run: as §1

ERG = target: T4, ERG (Homo sapiens, UniProt P11308 1-479); conditions: protein: recombinant; tags: N-terminal GST; dsDNA, one strand shown
T4 sequence: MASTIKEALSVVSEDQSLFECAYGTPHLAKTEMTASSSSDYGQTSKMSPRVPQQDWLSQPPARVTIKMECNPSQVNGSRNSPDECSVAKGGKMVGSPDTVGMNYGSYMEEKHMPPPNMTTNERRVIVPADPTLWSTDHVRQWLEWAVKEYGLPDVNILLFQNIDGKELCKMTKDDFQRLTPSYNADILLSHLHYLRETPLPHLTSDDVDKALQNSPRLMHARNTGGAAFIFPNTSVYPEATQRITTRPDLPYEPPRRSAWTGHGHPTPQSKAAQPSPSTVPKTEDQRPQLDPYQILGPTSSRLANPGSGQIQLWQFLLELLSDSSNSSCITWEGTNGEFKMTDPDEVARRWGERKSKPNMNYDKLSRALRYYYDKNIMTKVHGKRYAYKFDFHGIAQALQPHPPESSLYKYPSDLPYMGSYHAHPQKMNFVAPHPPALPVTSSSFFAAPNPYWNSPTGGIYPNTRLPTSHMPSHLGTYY
How it was run: as §1

ELF1 = ELF1 (Homo sapiens, UniProt P32519 1-619); conditions: protein: recombinant; tags: N-terminal GST; dsDNA, one strand shown
How it was run: as §1

EHF = target: T5, EHF (Homo sapiens, UniProt Q9NZC4 1-300); conditions: protein: recombinant; tags: N-terminal GST; dsDNA, one strand shown
T5 sequence: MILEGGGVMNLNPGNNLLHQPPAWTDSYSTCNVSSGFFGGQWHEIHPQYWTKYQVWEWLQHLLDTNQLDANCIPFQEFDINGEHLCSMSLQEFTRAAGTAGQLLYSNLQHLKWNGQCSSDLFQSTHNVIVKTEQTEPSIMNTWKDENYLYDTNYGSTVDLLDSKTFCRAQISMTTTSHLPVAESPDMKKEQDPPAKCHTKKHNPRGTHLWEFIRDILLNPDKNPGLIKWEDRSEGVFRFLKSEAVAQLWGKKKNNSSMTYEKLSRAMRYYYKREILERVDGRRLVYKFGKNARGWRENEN
How it was run: as §1

SPI1 = SPI1 (Homo sapiens, UniProt P17947 1-270); conditions: protein: recombinant; tags: N-terminal GST; dsDNA, one strand shown
How it was run: as §1

SPIB = SPIB (Homo sapiens, UniProt Q01892 1-262); conditions: protein: recombinant; tags: N-terminal GST; dsDNA, one strand shown
How it was run: as §1

ELK3 = target: T6, ELK3 (Homo sapiens, UniProt P41970 1-407); conditions: protein: recombinant; tags: N-terminal GST; dsDNA, one strand shown
T6 sequence: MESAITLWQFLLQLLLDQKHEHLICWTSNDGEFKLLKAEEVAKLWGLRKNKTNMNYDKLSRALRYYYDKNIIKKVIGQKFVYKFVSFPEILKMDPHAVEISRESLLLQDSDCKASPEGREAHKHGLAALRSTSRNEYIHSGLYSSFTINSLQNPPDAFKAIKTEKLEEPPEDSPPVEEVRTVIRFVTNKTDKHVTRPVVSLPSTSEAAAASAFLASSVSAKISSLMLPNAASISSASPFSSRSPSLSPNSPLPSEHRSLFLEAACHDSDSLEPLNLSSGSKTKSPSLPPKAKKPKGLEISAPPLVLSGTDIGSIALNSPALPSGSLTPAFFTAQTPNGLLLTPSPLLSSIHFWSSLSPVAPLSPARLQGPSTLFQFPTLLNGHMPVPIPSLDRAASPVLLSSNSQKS
How it was run: as §1

FEV = target: T7, FEV (Homo sapiens, UniProt Q99581 1-238); conditions: protein: recombinant; tags: N-terminal GST; dsDNA, one strand shown
T7 sequence: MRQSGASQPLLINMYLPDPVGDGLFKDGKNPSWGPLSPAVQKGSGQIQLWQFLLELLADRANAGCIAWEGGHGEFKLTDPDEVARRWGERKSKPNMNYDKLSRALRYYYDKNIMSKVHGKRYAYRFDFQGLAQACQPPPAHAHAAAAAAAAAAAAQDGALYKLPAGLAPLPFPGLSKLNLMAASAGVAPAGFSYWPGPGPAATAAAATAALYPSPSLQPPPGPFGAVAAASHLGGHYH
How it was run: as §1

ETV5 = ETV5 (Homo sapiens, UniProt P41161 1-510); conditions: protein: recombinant; tags: N-terminal GST; dsDNA, one strand shown
How it was run: as §1

HSF1 = HSF1 (Homo sapiens, UniProt Q00613 1-529); conditions: protein: recombinant; tags: N-terminal GST; chain copies: 3; dsDNA, one strand shown
How it was run: as §1

SPIC = target: T8, SPIC (Homo sapiens, UniProt Q8N5J4 1-248); conditions: protein: recombinant; tags: N-terminal GST; dsDNA, one strand shown
T8 sequence: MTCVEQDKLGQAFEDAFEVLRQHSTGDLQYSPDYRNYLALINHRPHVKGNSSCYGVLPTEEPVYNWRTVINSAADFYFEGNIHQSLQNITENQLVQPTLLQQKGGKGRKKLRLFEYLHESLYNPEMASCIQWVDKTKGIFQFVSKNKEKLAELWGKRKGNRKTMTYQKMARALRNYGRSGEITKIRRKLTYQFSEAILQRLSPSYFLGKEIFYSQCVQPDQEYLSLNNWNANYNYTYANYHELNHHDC
How it was run: as §1

ELF4 = ELF4 (Homo sapiens, UniProt Q99607 1-663); conditions: protein: recombinant; tags: N-terminal GST; dsDNA, one strand shown
How it was run: as §1

ELK4 = target: T9, ELK4 (Homo sapiens, UniProt P28324-2 1-405); conditions: protein: recombinant; tags: N-terminal GST; dsDNA, one strand shown
T9 sequence: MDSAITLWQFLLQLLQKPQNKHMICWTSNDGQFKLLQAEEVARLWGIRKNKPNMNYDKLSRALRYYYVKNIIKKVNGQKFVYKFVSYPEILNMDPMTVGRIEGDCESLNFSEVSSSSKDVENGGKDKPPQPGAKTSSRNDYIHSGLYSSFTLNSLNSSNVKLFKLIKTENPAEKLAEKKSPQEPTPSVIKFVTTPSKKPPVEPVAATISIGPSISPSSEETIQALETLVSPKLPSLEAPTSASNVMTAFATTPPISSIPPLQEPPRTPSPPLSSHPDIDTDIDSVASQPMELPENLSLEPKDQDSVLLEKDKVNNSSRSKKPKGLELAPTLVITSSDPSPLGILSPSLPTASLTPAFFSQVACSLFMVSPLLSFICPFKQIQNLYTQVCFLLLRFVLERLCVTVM
How it was run: as §1

ETV2 = target: T10, ETV2 (Homo sapiens, UniProt O00321 1-342); conditions: protein: recombinant; tags: N-terminal GST; dsDNA, one strand shown
T10 sequence: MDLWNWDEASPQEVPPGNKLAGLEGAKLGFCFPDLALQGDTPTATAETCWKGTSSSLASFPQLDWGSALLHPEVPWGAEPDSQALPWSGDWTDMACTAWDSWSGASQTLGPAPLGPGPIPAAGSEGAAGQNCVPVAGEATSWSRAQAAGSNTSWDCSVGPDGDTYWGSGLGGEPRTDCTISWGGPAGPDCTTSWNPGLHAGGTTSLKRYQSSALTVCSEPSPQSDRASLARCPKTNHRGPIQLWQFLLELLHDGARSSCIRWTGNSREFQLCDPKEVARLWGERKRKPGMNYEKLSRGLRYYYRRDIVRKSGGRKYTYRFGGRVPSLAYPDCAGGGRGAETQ
How it was run: as §1

ELF3 = target: T11, ELF3 (Homo sapiens, UniProt P78545 1-371); conditions: protein: recombinant; tags: N-terminal GST; dsDNA, one strand shown
T11 sequence: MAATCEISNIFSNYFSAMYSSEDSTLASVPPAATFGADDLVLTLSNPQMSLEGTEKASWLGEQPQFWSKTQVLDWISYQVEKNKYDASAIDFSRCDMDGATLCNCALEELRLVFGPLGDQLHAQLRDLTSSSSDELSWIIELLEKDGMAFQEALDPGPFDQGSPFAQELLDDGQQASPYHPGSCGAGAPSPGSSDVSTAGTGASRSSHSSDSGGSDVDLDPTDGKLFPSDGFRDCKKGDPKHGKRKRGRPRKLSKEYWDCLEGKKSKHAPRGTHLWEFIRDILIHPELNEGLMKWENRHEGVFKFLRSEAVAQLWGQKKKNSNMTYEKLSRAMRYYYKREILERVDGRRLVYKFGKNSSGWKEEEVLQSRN
How it was run: as §1

CRX = CRX (Homo sapiens, UniProt O43186 1-299); conditions: protein: recombinant; tags: N-terminal GST; dsDNA, one strand shown
How it was run: as §1

ETV1 = ETV1 (Homo sapiens, UniProt P50549 1-477); conditions: protein: recombinant; tags: N-terminal GST; dsDNA, one strand shown
How it was run: as §1

Sequence of CRX (O43186 whole entry): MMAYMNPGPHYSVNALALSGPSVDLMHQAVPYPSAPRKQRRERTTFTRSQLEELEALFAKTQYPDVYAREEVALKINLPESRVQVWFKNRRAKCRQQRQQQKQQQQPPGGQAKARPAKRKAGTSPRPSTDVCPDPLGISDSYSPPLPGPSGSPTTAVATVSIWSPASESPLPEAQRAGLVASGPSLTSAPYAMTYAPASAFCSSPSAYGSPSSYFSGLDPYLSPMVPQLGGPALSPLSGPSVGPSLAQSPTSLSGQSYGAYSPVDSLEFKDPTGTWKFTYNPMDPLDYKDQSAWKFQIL
Sequence of ELF4 (Q99607 whole entry): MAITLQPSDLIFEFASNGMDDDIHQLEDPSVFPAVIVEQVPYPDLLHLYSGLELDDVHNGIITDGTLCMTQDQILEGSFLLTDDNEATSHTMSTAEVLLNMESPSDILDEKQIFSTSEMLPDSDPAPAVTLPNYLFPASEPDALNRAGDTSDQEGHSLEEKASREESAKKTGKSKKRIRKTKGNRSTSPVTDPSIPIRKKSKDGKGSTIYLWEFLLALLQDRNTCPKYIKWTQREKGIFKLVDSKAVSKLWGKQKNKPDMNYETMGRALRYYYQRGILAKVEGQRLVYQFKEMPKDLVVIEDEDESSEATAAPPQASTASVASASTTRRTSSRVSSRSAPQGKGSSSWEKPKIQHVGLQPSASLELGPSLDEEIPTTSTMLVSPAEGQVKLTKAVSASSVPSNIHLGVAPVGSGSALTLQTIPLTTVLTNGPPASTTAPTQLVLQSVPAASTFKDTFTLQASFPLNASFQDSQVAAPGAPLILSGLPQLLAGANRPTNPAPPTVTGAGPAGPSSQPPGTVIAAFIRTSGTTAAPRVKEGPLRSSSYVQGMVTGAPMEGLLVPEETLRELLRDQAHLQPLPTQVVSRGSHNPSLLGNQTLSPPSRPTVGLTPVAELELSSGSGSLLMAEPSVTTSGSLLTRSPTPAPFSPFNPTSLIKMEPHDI
Sequence of ETV5 (P41161 whole entry): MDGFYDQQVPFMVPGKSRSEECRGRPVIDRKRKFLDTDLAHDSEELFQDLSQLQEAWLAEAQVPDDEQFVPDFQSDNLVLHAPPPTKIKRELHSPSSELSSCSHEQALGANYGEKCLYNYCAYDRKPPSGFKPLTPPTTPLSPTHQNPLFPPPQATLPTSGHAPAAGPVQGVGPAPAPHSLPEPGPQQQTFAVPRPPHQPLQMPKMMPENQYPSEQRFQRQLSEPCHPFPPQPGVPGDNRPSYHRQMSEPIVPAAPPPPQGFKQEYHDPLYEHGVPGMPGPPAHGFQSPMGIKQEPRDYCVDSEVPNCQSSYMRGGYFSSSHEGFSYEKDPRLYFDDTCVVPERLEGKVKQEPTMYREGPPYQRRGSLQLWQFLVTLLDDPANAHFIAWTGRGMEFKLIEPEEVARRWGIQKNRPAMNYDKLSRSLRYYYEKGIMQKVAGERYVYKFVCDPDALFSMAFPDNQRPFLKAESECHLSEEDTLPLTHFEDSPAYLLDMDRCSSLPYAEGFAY
Sequence of HSF1 (Q00613 whole entry): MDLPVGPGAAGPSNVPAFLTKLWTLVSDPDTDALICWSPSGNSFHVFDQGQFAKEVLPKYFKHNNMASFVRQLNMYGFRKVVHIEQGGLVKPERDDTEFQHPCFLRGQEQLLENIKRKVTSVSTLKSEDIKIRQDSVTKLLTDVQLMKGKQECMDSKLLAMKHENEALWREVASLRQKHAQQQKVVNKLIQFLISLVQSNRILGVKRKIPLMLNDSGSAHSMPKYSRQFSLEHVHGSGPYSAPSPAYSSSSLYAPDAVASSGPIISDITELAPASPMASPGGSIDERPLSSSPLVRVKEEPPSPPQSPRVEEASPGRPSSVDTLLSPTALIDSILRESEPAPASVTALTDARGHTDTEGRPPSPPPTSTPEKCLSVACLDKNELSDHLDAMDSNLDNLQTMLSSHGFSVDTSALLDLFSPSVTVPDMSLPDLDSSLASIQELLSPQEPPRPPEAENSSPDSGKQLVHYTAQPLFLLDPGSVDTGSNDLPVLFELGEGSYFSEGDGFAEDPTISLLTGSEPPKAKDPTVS
Sequence of SPIB (Q01892 whole entry): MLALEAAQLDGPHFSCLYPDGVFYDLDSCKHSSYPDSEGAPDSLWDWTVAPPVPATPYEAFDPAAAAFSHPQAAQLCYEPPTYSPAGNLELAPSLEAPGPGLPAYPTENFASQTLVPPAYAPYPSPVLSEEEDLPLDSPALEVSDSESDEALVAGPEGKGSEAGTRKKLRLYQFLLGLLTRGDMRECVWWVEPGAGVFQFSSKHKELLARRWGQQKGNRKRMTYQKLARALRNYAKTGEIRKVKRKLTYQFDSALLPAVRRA
Sequence of ELF1 (P32519 whole entry): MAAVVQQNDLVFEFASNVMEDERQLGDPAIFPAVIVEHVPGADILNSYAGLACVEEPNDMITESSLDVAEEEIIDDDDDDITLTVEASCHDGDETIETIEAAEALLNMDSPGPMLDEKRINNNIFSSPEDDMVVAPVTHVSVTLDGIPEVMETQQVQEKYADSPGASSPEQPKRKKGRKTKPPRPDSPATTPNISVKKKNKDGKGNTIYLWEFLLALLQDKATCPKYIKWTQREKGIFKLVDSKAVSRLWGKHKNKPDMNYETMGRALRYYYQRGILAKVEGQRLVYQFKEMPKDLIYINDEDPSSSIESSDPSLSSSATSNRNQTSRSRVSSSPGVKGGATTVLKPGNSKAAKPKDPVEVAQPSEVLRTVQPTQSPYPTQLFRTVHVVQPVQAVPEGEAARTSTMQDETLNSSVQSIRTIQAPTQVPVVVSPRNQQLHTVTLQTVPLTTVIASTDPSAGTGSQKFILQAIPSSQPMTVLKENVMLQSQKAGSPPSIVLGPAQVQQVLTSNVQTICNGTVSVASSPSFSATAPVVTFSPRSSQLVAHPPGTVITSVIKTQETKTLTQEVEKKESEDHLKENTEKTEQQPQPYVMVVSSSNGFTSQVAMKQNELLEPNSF
Sequence of ETV1 (P50549 whole entry): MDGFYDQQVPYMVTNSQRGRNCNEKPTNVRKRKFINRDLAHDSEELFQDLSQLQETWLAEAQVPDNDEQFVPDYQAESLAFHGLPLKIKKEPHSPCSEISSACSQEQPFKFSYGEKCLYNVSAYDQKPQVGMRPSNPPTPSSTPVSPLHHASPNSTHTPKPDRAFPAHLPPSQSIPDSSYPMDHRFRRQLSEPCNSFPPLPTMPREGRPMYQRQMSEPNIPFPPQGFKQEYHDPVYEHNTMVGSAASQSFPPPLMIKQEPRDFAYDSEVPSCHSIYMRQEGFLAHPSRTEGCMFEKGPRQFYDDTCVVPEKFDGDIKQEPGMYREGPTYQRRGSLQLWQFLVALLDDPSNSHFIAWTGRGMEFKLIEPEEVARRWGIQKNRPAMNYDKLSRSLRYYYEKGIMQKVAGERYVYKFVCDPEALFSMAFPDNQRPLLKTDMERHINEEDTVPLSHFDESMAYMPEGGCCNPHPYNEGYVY

ATGACT
binding signal (FLI1): 1.5 fold enrichment (6-mer frequency, TF over GST control)
binding signal (ELK1): 1.42 fold enrichment (6-mer frequency, TF over GST control)
binding signal (GABPA): 1.39 fold enrichment (6-mer frequency, TF over GST control)
binding signal (ERG): 1.44 fold enrichment (6-mer frequency, TF over GST control)
binding signal (ELF1): 1.42 fold enrichment (6-mer frequency, TF over GST control)
binding signal (EHF): 1.35 fold enrichment (6-mer frequency, TF over GST control)
binding signal (SPI1): 1.51 fold enrichment (6-mer frequency, TF over GST control)
binding signal (SPIB): 1.52 fold enrichment (6-mer frequency, TF over GST control)
binding signal (ELK3): 1.33 fold enrichment (6-mer frequency, TF over GST control)
binding signal (FEV): 1.4 fold enrichment (6-mer frequency, TF over GST control)
binding signal (ETV5): 1.43 fold enrichment (6-mer frequency, TF over GST control)
binding signal (HSF1): 1.21 fold enrichment (6-mer frequency, TF over GST control)
binding signal (SPIC): 1.47 fold enrichment (6-mer frequency, TF over GST control)
binding signal (ELF4): 1.41 fold enrichment (6-mer frequency, TF over GST control)
binding signal (ELK4): 1.39 fold enrichment (6-mer frequency, TF over GST control)
binding signal (ETV2): 1.41 fold enrichment (6-mer frequency, TF over GST control)
binding signal (ELF3): 1.46 fold enrichment (6-mer frequency, TF over GST control)
binding signal (CRX): 1.25 fold enrichment (6-mer frequency, TF over GST control)
binding signal (ETV1): 1.36 fold enrichment (6-mer frequency, TF over GST control)
